UBC13 polyUb: inhibitors of human UBC13 polyubiquitin chain formation; P61088; TR-FRET; inhibition, % at 20 µM; 330,000 compounds, 0.47% hits; AID 485273; in the data active = inhibition above about 45%, passing the limit was not always enough
Target sequence (P61088 whole entry, looked up): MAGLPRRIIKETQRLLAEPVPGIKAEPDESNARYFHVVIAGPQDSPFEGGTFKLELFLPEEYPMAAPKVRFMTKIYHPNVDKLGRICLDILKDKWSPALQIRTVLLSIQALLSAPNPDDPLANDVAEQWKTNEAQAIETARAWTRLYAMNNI
MEKK3 PB1 HTS: MEKK3-MEK5 PB1 interaction, increase or decrease. AID 1529. bead-based flow cytometry, Alexa488-MEK5 binding to MEKK3; actives lie on both sides; 0 = blocked by unlabeled MEK5, 100 = vehicle. 290,000 compounds, 1.4% hits. Q99759. binding response (% of control), % at 10 µM;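 active = binding response more than 3 SD above or below the average of its plate-row segment, actives on both sides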;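 also: Alexa488 bead fluorescence after subtracting the streptavidin-only scavenger bead signal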
Target sequence (Q99759 whole entry, looked up): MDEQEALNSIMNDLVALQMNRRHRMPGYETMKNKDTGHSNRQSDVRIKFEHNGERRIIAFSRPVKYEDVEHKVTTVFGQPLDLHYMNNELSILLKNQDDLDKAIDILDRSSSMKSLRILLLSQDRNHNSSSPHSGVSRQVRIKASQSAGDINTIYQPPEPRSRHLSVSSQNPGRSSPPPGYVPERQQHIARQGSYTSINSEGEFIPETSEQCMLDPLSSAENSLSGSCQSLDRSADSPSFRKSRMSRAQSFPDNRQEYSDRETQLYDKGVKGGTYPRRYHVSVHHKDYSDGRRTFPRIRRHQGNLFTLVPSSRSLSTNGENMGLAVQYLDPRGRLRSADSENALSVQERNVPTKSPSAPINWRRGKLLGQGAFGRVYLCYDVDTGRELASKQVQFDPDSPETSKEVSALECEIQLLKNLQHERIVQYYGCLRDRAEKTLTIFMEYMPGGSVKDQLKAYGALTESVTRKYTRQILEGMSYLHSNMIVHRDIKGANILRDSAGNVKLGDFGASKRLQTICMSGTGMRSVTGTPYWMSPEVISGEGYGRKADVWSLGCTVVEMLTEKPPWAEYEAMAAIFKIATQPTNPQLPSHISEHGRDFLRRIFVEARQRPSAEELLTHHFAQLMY
MEKK2mut PB1 HTS: signal of MEK5 binding to mutant human MEKK2 PB1 domain; 290,000 compounds, 0.35% hits; percent response, % at 10 µM; bead flow cytometry, Alexa488-MEK5 binding to MEKK2 mutant; in the data active = percent response above about 24%, passing the limit was not always enough
MEKK2wt PB1 HTS: raises or lowers MEK5 binding to wildtype human MEKK2 PB1 domain | Q9Y2U5 | bead flow cytometry, Alexa488-MEK5 binding to MEKK2 WT; actives lie on both sides | binding response (% of control), % at 10 µM | 290,000 compounds, 1.1% hits; in the data active = binding response below about 67% or above about 130%
MEKK2wt confirm: raises or lowers MEK5 binding to wildtype human MEKK2, retest; shares compounds with MEKK3 PB1 HTS; bead flow cytometry, Alexa488-MEK5 binding to MEKK2 WT; actives lie on both sides; binding response (% of control), % at 10 µM; 5,900 compounds, 2.4% hits; in the data active = binding response below about 16% or above about 210%; inactive = in between
MEKK2mut confirm: signal of MEK5 binding to mutant human MEKK2, retest; AID 1893; 5,900 compounds, 2% hits; bead flow cytometry, Alexa488-MEK5 binding to MEKK2 mutant; shares compounds with MEKK3 PB1 HTS; percent response, % at 10 µM; in the data active = percent response mostly above about 71%, no sharp cut-off; inactive = mostly below about 38%;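 also: higher means compound restores mutant binding toward wildtype level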
MEKK3-MEK5 inh: MEKK3-MEK5 PB1 inhibition, single concentration confirmation; shares compounds with MEKK3 PB1 HTS; bead flow cytometry, Alexa488-MEK5 binding to MEKK3; stronger effect = lower value; binding response (% of control), % at 10 µM; 5,900 compounds, 1.8% hits;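 active = binding response below 72% of control, or above a set upper limit, though filed actives all read lower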
Of the large screens only hits and unclear results are named; the others gave an inactive call (follow-up assays come after a bar, where shown); [ ] = remark or other dose. The list is not random: actives were taken first. Their share in the collection is about 2.3%.

CCN(CC)c1ccc(/C=C/C(=O)c2ccc(Br)cc2)cc1	MEKK2mut PB1 HTS 431, MEKK2wt PB1 HTS 344 (no result: UBC13 polyUb) | MEKK2wt confirm inactive | MEKK2mut confirm inactive | MEKK3-MEK5 inh inactive
O=[N+]([O-])c1cccc(-c2nc3ccc([N+](=O)[O-])cc3[nH]2)c1	MEKK3 PB1 HTS 128 | MEKK2wt confirm inactive | MEKK2mut confirm inactive | MEKK3-MEK5 inh inactive
O=C(/C=C/c1cc[n+](CC(=O)c2ccc3cccc4c3c2CC4)cc1)c1ccc2cccc3c2c1CC3	UBC13 polyUb 51.2, MEKK3 PB1 HTS 70.0[inhibitor] | MEKK2wt confirm inactive | MEKK2mut confirm inactive | MEKK3-MEK5 inh inactive
CCC/C=C1/CCCOC(C(=O)NCc2ccc(C)o2)(C(F)(F)F)C1 (centres undefined)	none (no result: MEKK3 PB1 HTS, MEKK2mut PB1 HTS, MEKK2wt PB1 HTS)
N#C/C(=C/c1ccc(N2CCCCC2)cc1)c1cccc(F)c1	none
Cc1cc(C(C)(C)C)ccc1OC(=O)C1=CC=CN2CCS(=O)(=O)N=C12	none (no result: MEKK3 PB1 HTS, MEKK2mut PB1 HTS, MEKK2wt PB1 HTS)
COc1cc(/C=N\NC(=O)CNC(=O)C(c2ccccc2)c2ccccc2)ccc1O	none
Cc1cccc(-c2nc(CSc3nc4c(c(=O)[nH]3)CCC4)c(C)o2)c1	none
COc1ccc(-c2csc(NC(=O)COC(=O)c3ccco3)n2)cc1	MEKK3 PB1 HTS 138 | MEKK2wt confirm inactive | MEKK2mut confirm inactive | MEKK3-MEK5 inh inactive
CC(C)[C@H](NC(=O)NCc1cccs1)C(=O)O	MEKK3 PB1 HTS 2.0[inhibitor], MEKK2wt PB1 HTS 2.0[inhibitor] | MEKK2wt confirm inactive | MEKK2mut confirm inactive | MEKK3-MEK5 inh inactive
COc1ccc(C2(O)C(=O)Nc3ccc(C)cc32)cc1OC (centres undefined)	none
COc1ccc(C)cc1NC(=O)COC(C)=O	MEKK3 PB1 HTS 74[inhibitor] | MEKK2wt confirm inactive | MEKK2mut confirm inactive | MEKK3-MEK5 inh inactive
CCCCCCOC(=O)C(C#N)c1nc2ccccc2nc1N1CCOCC1 (centres undefined)	none
CC(C)[C@H](NC(=O)c1ccccc1Cl)C(=O)Nc1ccc(S(=O)(=O)Nc2nccs2)cc1	none (no result: MEKK3 PB1 HTS, MEKK2mut PB1 HTS, MEKK2wt PB1 HTS)
O=c1c2ccccc2[nH]c(=S)n1CCCN1CCC(Cc2ccccc2)CC1	none
CCc1c(OC(C)=O)c2ccccc2n(C)c1=O	none
Cc1cc(C)c[n+](-c2nc3ccccc3nc2[N-]S(=O)(=O)c2ccc(Cl)cc2)c1	MEKK3 PB1 HTS 137.0 | MEKK2wt confirm inactive | MEKK2mut confirm inactive | MEKK3-MEK5 inh inactive
CCc1nc(SCC(=O)NNC(=O)C(C)C)c2ccccc2n1	none
CC(=O)NCCNc1nc2c(-c3cccc(C(F)(F)F)c3)nnn2c2ccccc12	UBC13 polyUb inconclusive
CCN1CCN(c2ccc(NC(=O)CCc3c(C)nc4c(-c5ccc(F)cc5)c(C)nn4c3C)cc2)CC1	MEKK2wt PB1 HTS 146 | MEKK2wt confirm inactive | MEKK2mut confirm inactive | MEKK3-MEK5 inh inactive
C/C(=C\c1ccccc1)CN1CCC(C(=O)N2CCCCC2)CC1	MEKK3 PB1 HTS 138.0 | MEKK2wt confirm inactive | MEKK2mut confirm inactive | MEKK3-MEK5 inh inactive
CC1(c2nnc(Cc3ccccc3)o2)CC(c2cccc(F)c2)=NO1 (centres undefined)	none (no result: MEKK3 PB1 HTS, MEKK2mut PB1 HTS, MEKK2wt PB1 HTS)
O=C1NC(c2ccccc2)=N/C1=C/c1ccco1	MEKK3 PB1 HTS 138 | MEKK2wt confirm inactive | MEKK2mut confirm inactive | MEKK3-MEK5 inh inactive
Cc1cc(C)c(C#N)c(N2CCSCC2)n1	MEKK3 PB1 HTS 2.0[inhibitor], MEKK2wt PB1 HTS 3.0[inhibitor] | MEKK2wt confirm inactive | MEKK2mut confirm inactive | MEKK3-MEK5 inh inactive
CCN(CCNC(=O)C1CCN(Cc2nc(-c3ccc(Cl)cc3)oc2C)CC1)c1ccccc1	MEKK2wt PB1 HTS 163.0 | MEKK2wt confirm inactive | MEKK2mut confirm inactive | MEKK3-MEK5 inh inactive
CN(C)CCCN(C(=O)c1ccc(Br)s1)c1nc2cc3c(cc2s1)OCCO3	none (no result: MEKK3 PB1 HTS, MEKK2mut PB1 HTS, MEKK2wt PB1 HTS)
COc1ccc(C)cc1NC(=O)COC(=O)c1ccc([N+](=O)[O-])o1	none
[O-]/C(=C(\C(=S)NCCN1CCOCC1)[n+]1ccccc1)c1ccc(Cl)s1	none
CN(C)/N=C/c1c(O)ccc2ccccc12	none
Cn1c(N)c(C(=O)CSc2nnc(C3CC3)n2-c2ccccc2)c(=O)n(C)c1=O	none (no result: MEKK3 PB1 HTS, MEKK2mut PB1 HTS, MEKK2wt PB1 HTS)
Cc1nc2ccccc2c2c1C(=O)NC2=O	none
CCN(C(=O)c1cn(C)c(=O)c2cc(OC)c(OC)cc12)c1cc(C)ccc1C	MEKK3 PB1 HTS 1.0[inhibitor], MEKK2wt PB1 HTS -2.0[inhibitor] | MEKK2wt confirm inactive | MEKK2mut confirm inactive | MEKK3-MEK5 inh inactive
CC(C)(C)NC(=O)CSc1nc2cccnc2n1C1CCCCC1	none
CSc1nc2nc3c(cc2c(=O)n1-c1ccc(C)cc1)COC(C)(C)C3	MEKK3 PB1 HTS 129 | MEKK2wt confirm inactive | MEKK2mut confirm inactive | MEKK3-MEK5 inh inactive
Cc1ccc2nc(N(CCCN(C)C)C(=O)c3ccco3)sc2c1	MEKK3 PB1 HTS 231.0 | MEKK2wt confirm inactive | MEKK2mut confirm inactive | MEKK3-MEK5 inh inactive
Cc1ccc2c(CC(=O)OCc3csc(C)n3)coc2c1	MEKK3 PB1 HTS 3.0[inhibitor], MEKK2wt PB1 HTS 3.0[inhibitor] | MEKK2wt confirm inactive | MEKK2mut confirm inactive | MEKK3-MEK5 inh inactive
CC(C)S(=O)(=O)c1csc(C(=O)Nc2ccc(F)cc2)c1N	none
C#CCOCCOCCOCCNc1nc(N2CCN(C(=O)Cn3cc(CCCN=C(N)N)nn3)CC2)nc(N2CCN(C(=O)[C@H]([C@@H](C)CC)n3cc(CCCCN)nn3)CC2)n1	none (no result: MEKK3 PB1 HTS, MEKK2mut PB1 HTS, MEKK2wt PB1 HTS)
Cc1cc(C)c2c(CN3CCOCC3)cc(=O)oc2c1	none
COC(=O)C(Cc1ccc(O)cc1)NC(=O)C12CC3CC(CC(C3)C1)C2 (centres undefined)	none
[O-]/C(=C(\C(=S)NCc1ccccc1)[n+]1ccccc1)c1ccc(Cl)s1	MEKK3 PB1 HTS 74[inhibitor] | MEKK2wt confirm inactive | MEKK2mut confirm inactive | MEKK3-MEK5 inh inactive
O=C(NC(Nc1ccc(F)cc1)(C(F)(F)F)C(F)(F)F)c1cccnc1	MEKK3 PB1 HTS 53[inhibitor] | MEKK2wt confirm inactive | MEKK2mut confirm inactive | MEKK3-MEK5 inh inactive
N#C/C(=C/c1cn(CC(=O)O)c2ccccc12)C(=O)Nc1ccccc1	MEKK2wt PB1 HTS 41[inhibitor] | MEKK2wt confirm inactive | MEKK2mut confirm inactive | MEKK3-MEK5 inh inactive
COc1ccc(/C=C2\SC(=S)N(CC3CCCO3)C2=O)cc1 (centres undefined)	none
CON(C)S(=O)(=O)c1cccc(C(=O)Oc2ccc(N(C)S(=O)(=O)c3ccccc3)cc2)c1	none
Cc1nn(CC2CC2)c(=O)n1-c1cccc(Cl)c1	MEKK3 PB1 HTS 154.0 | MEKK2wt confirm inactive | MEKK2mut confirm inactive | MEKK3-MEK5 inh inactive
O=[N+]([O-])c1ccc(N/N=C/c2cn(-c3ccccc3)nc2-c2ccccc2)cc1	MEKK2mut PB1 HTS 27, MEKK2wt PB1 HTS 11 | MEKK2wt confirm inactive | MEKK2mut confirm inactive | MEKK3-MEK5 inh inactive
C#CCOCCOCCOCCNc1nc(N2CCN(C(=O)[C@H](CCCCN)n3cc(CCCC)nn3)CC2)nc(N2CCN(C(=O)[C@H](CCCCN)n3cc(CCCC)nn3)CC2)n1	MEKK2wt PB1 HTS 159 | MEKK2wt confirm inactive | MEKK2mut confirm inactive | MEKK3-MEK5 inh inactive
O=C(CCNC(=O)c1ccco1)NCc1ccc(C(=O)O)cc1	none (no result: MEKK3 PB1 HTS, MEKK2mut PB1 HTS, MEKK2wt PB1 HTS)
Cc1nn(CC(=O)NC(=O)NC2CCCC(C)C2C)c(=O)c(C#N)c1C (centres undefined)	none (no result: MEKK3 PB1 HTS, MEKK2mut PB1 HTS, MEKK2wt PB1 HTS)
CCOC(=O)c1c(CN2CCN(Cc3ccccc3)CC2)n(C)c2cc(Br)c(OC)cc12	MEKK2wt PB1 HTS 135 | MEKK2wt confirm inactive | MEKK2mut confirm inactive | MEKK3-MEK5 inh inactive
CCC(=O)Nc1cc(-c2cc3ccccc3oc2=O)ccc1OC	none
O=C(C[C@H]1C/C=C\CC[C@H](Cc2ccc(F)cc2)C(=O)OC[C@@H](Cc2c[nH]c3ccccc23)NC1=O)NCCO	none (no result: MEKK3 PB1 HTS, MEKK2mut PB1 HTS, MEKK2wt PB1 HTS)

High-throughput results: PubChem BioAssay, several laboratories
